# Reference: PMC6451091, “NextPBM: a platform to study cell-specific transcription factor binding and cooperativity”
# The full ranking holds about 3,700 sequences; the median of “z-score” is about 4, and the highest 2% start at about 8.4. This is one part of a sample in which the highest values are shown more often than they occur.
# Experiments:
# [1] = biological target: PU.1 (IVT) (UniProt P17947 1-270); assay: protein-binding microarray (PBM); 20 mM HEPES pH 7.9, 100 mM NaCl, 1 mM DTT, 0.2 mg/mL BSA, 0.02% Triton X-100, 2% milk, 0.4 mg/mL salmon testes DNA; 1 h; temperature not stated; high values mean tight binding; details: dsDNA, one strand shown
# Procedure, shortened: (§1)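 Untagged full-length PU.1 was produced by coupled human in vitro transcription/translation and incubated for 1 h on custom double-stranded DNA microarrays in HEPES pH 7.9 containing 100 mM NaCl, 2% milk and salmon testes DNA. Each array carried 20-bp genomic sites and single-nucleotide variants, with 10 probes per site (5 per orientation). Bound protein was detected with anti-PU.1 followed by a fluorescent secondary antibody. Binding values are z-scores calculated from scanned fluorescence after linear-regression normalisation.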
# [2] = biological target: PU.1 (IVT) (UniProt P17947 1-270); assay: as above; details: dsDNA, one strand shown; remark: listed apart in the source
# Procedure, shortened: as §1
Sequence,binding signal [1],binding signal [2]
GCCTAGCACCAAAAAGGGAAGTGCATGCTGTGCTAGGTCTTGATTCGCTTGACGCTGCTG,6.52 z-score,
GCCTAGCACAGCATGAGGAAGTGTCAGATGTGCTAGGTCTTGATTCGCTTGACGCTGCTG,,4.45 z-score
GCCTAGCACTTGAAAAGGAAGTGCAACAAGTGCTAGGTCTTGATTCGCTTGACGCTGCTG,2.73 z-score,
GCCTAGCACTGAAAGAGGAACTCTCACATGTGCTAGGTCTTGATTCGCTTGACGCTGCTG,4.89 z-score,
GCCTAGCACAAAAAAAGGAAGTCAAAGTCGTGCTAGGTCTTGATTCGCTTGACGCTGCTG,6.75 z-score,
GCCTAGCACAACAAGAGGAAGTGGCTTTCGTGCTAGGTCTTGATTCGCTTGACGCTGCTG,5.51 z-score,
GCCTAGCACCAAAAGAGGAAGTCATTTATGTGCTAGGTCTTGATTCGCTTGACGCTGCTG,8.11 z-score,
GCCTAGCACAAAAAGAGGAAGAGGAATAGGTGCTAGGTCTTGATTCGCTTGACGCTGCTG,,5.98 z-score
GCCTAGCACAAAAAGAGGAAGTCGTTTTCGTGCTAGGTCTTGATTCGCTTGACGCTGCTG,8.57 z-score,
GCCTAGCACAAAAAGAGGAAGTGCTTTTCGTGCTAGGTCTTGATTCGCTTGACGCTGCTG,8.49 z-score,
GCCTAGCACAAAAAGAGGAAGTGGTTGTCGTGCTAGGTCTTGATTCGCTTGACGCTGCTG,8.71 z-score,
GCCTAGCACAAAAGGAGGAAGTGGTTACAGTGCTAGGTCTTGATTCGCTTGACGCTGCTG,,6.37 z-score
GCCTAGCACAAAAAGAGGAAGTCTTTTATGTGCTAGGTCTTGATTCGCTTGACGCTGCTG,8.71 z-score,
GCCTAGCACAAAAAAAGGAAGTGGTGGTTGTGCTAGGTCTTGATTCGCTTGACGCTGCTG,6.87 z-score,
GCCTAGCACAAAAGAAGGAAGTGGTTTATGTGCTAGGTCTTGATTCGCTTGACGCTGCTG,,6.15 z-score
GCCTAGCACAAAAAGAGGAAGAGAGAAAAGTGCTAGGTCTTGATTCGCTTGACGCTGCTG,,5.63 z-score
GCCTAGCACTATTTGAGGAAGTGTGAGAAGTGCTAGGTCTTGATTCGCTTGACGCTGCTG,5.91 z-score,
GCCTAGCACTAAAGAGGGAAGTGGGAGCCGTGCTAGGTCTTGATTCGCTTGACGCTGCTG,3.74 z-score,
GCCTAGCACGGAAAGTGGAACTGAAACTTGTGCTAGGTCTTGATTCGCTTGACGCTGCTG,,1.93 z-score
GCCTAGCACGAAAAGAGGATGTGGATCTGGTGCTAGGTCTTGATTCGCTTGACGCTGCTG,,3.52 z-score
GCCTAGCACAAAAACAGGAACTGGCCAGGGTGCTAGGTCTTGATTCGCTTGACGCTGCTG,,5.89 z-score
GCCTAGCACCGAATGAGGAACTGATGCGGGTGCTAGGTCTTGATTCGCTTGACGCTGCTG,,5.03 z-score
GCCTAGCACGAGAAGAGGAAGTCAAATAAGTGCTAGGTCTTGATTCGCTTGACGCTGCTG,,5.64 z-score
GCCTAGCACGAAAAGAGGAAGTCACATTGGTGCTAGGTCTTGATTCGCTTGACGCTGCTG,8.32 z-score,
GCCTAGCACGAAAAGAGGAAGTCACATTAGTGCTAGGTCTTGATTCGCTTGACGCTGCTG,8.62 z-score,

Sequence,binding signal [1],binding signal [2]
GCCTAGCACAAAAAGAGGAAGTCAAATTAGTGCTAGGTCTTGATTCGCTTGACGCTGCTG,8.57 z-score,
GCCTAGCACGAAAAGAGGAAGTCAAATTAGTGCTAGGTCTTGATTCGCTTGACGCTGCTG,8.43 z-score,
GCCTAGCACAATAAGAGGAAGTCAAAATAGTGCTAGGTCTTGATTCGCTTGACGCTGCTG,,6.65 z-score
GCCTAGCACAAAAAGAGGAAGTCAAATAAGTGCTAGGTCTTGATTCGCTTGACGCTGCTG,8.51 z-score,
GCCTAGCACAAAAAAAGGAAGTGGAATTAGTGCTAGGTCTTGATTCGCTTGACGCTGCTG,6.73 z-score,
GCCTAGCACGAAAAGAGGAAGTCAAAATAGTGCTAGGTCTTGATTCGCTTGACGCTGCTG,8.29 z-score,
GCCTAGCACGAAATGAGGAAGTCAAATTAGTGCTAGGTCTTGATTCGCTTGACGCTGCTG,7.71 z-score,
GCCTAGCACGAAAAGAGGAAGTCAGATTAGTGCTAGGTCTTGATTCGCTTGACGCTGCTG,8.07 z-score,
GCCTAGCACAAAAAGAGGAAGTCAAATTGGTGCTAGGTCTTGATTCGCTTGACGCTGCTG,8.3 z-score,
GCCTAGCACGCTTTAGGGAACTACTGTGGGTGCTAGGTCTTGATTCGCTTGACGCTGCTG,,3.58 z-score
GCCTAGCACCCTAAAGGGAAGTGTAAATAGTGCTAGGTCTTGATTCGCTTGACGCTGCTG,,3.27 z-score
GCCTAGCACCAAATCAGGAACTGATGCGGGTGCTAGGTCTTGATTCGCTTGACGCTGCTG,,3.39 z-score
GCCTAGCACTTTTATCAGGAAATGACTGGGTGCTAGGTCTTGATTCGCTTGACGCTGCTG,,0.896 z-score
GCCTAGCACTCAGGAGGGAAGTGAAGAAAGTGCTAGGTCTTGATTCGCTTGACGCTGCTG,2.65 z-score,
GCCTAGCACAGATTGTGGAAGTACTGTGAGTGCTAGGTCTTGATTCGCTTGACGCTGCTG,2.73 z-score,
GCCTAGCACAGAATAGGGAAGTGAGAAATGTGCTAGGTCTTGATTCGCTTGACGCTGCTG,6.39 z-score,
GCCTAGCACCAGAAAAGGAAGTGGGGGTGGTGCTAGGTCTTGATTCGCTTGACGCTGCTG,,3.51 z-score
GCCTAGCACCTGGGAGGGAACTGAAACTCGTGCTAGGTCTTGATTCGCTTGACGCTGCTG,,0.859 z-score
GCCTAGCACTGGAAGAGGAAGTGGCACTGGTGCTAGGTCTTGATTCGCTTGACGCTGCTG,,5.78 z-score
GCCTAGCACCTTTTAAGGAAGTGCTCACTGTGCTAGGTCTTGATTCGCTTGACGCTGCTG,,4.92 z-score
GCCTAGCACGAAGTAGGGAAGTGAAAGAGGTGCTAGGTCTTGATTCGCTTGACGCTGCTG,,3.36 z-score
GCCTAGCACGAAAAGAGGAAGTGAGAAACGTGCTAGGTCTTGATTCGCTTGACGCTGCTG,8.29 z-score,
GCCTAGCACGAAAAGAGGAAGCCCATGTGGTGCTAGGTCTTGATTCGCTTGACGCTGCTG,5.2 z-score,
GCCTAGCACGAAAAGAGGAAGTTGCTTACGTGCTAGGTCTTGATTCGCTTGACGCTGCTG,9.03 z-score,
